The values that follow come from the antibiotic and cytotoxicity screens of Wong et al. (2023).

The whole screen tested about 39,000 compounds, of which about 1,500 (3.8%) were called active. Many of the other results were omitted from the sample, so actives are more common in it than they were.

The test system of this test is HSkMC (human skeletal muscle cells). As to the kind of experiment: cytotoxicity call (relative viability < 0.9). As to conditions: 10 µM.
With `C[C@H](CO)N1C[C@H](C)[C@@H](CN(C)C(=O)Oc2cccc3ccccc23)OCc2cn(nn2)CCCC1=O`, the cytotoxicity call is “inactive”. For `Br.CC(Cc1ccc(O)cc1)NCC(O)c1cc(O)cc(O)c1` (stereo not drawn), the cytotoxicity call was “inactive”. Then `C[C@H](N)[C@H](O)c1ccc(O)c(O)c1`, with “inactive”.

Regarding `O=C(CBr)N1CC([N+](=O)[O-])([N+](=O)[O-])C1`, the cytotoxicity call was “inactive”. Then `N[C@H]1C[C@H]1c1ccccc1`, with “inactive”. In the case of `C=C(C)[C@H]1O[C@H]2CC[C@@]3(C)[C@@](O)(CC[C@H]4[C@@H]5OC(C)(C)[C@H]6C[C@@H]7C(=C)Cc8c(Cl)cc9[nH]c(c5c9c8[C@@]76O)[C@@]43C)[C@]23O[C@@H]3[C@H]1O`, the cytotoxicity call was “inactive”.

Regarding `C[C@@]12C(=O)OC(=O)[C@]1(C)[C@H]1CC[C@@H]2O1`, the cytotoxicity call is “active”. In the case of `CO[C@H]1[C@@H](O)[C@@H](O[C@H]2CC[C@]3(C=O)[C@@H]4[C@@H](CC[C@]3(O)C2)[C@@]2(O)CC[C@H](C3=CC(=O)OC3)[C@@]2(C)C[C@H]4OC(C)=O)O[C@@H](C)[C@@H]1OC(C)=O` it was “inactive”; in that of `CC(=O)OC[C@]12CCC(C)=C[C@H]1O[C@@H]1[C@H](O)[C@@H](OC(C)=O)[C@@]2(C)[C@]12CO2`, “active”; in that of `CC(C)(C#N)O[C@@H]1O[C@H](CO)[C@@H](O)[C@H](O)[C@H]1O`, “inactive”. `N#C[C@]1(O)CN2CCC1CC2`: the cytotoxicity call is “inactive”.

As for `COc1ccc(OC(=O)N(C)C[C@@H]2OCc3ccccc3-c3c(n(C)c4ccccc34)C(=O)N([C@@H](C)CO)C[C@H]2C)cc1`, the cytotoxicity call was “inactive”. Then `COC(=O)[C@H]1O[C@@H]2C[C@H]3O[C@@H](n4cnc5c(N)ncnc54)[C@H](OC)[C@H]3O[C@@]2(O)[C@@H](O)[C@@H]1O`, with “inactive”. Then `CCCCCCCCCc1ccc(O)cc1`, with “active”; and `C[C@H]1O[C@H](n2cnc3c(N)ncnc32)C[C@@H]1O`, with “inactive”; and `NCCc1ccc(S(N)(=O)=O)cc1`, with “inactive”. Consider `Oc1cc(Cl)ccc1Oc1ccc(Cl)cc1Cl` [listing 2 of 2 here], for which the cytotoxicity call was “inactive”. `O=c1[nH]c2cc(N3CCNCC3)ccc2o1`: the cytotoxicity call is “inactive”. Then `CNCCc1ccc(O)c(O)c1`, with “inactive”; and `COc1cc(C2c3cc4c(cc3C(O)C3COC(=O)C23)OCO4)cc(OC)c1OC` (stereo not drawn), with “inactive”; and `NCCO.NCCO.O[AsH]O[AsH]O` (stereo not drawn), with “inactive”. In the case of `Cc1cc(OC(=O)N(C)C)cc(=O)n1C`, the cytotoxicity call is “inactive”.

As to `Oc1cc(Cl)ccc1Oc1ccc(Cl)cc1Cl` [listing 1 of 2 here], the cytotoxicity call was “active”. In the case of `CC12CCC3C(CCC4(O)CC(O)CCC34C=O)C1(O)CCC2C1=CC(=O)OC1` (stereo not drawn), the cytotoxicity call is “active”. `O=C1C=C2C(=CCOC2O)O1` (stereo not drawn): the cytotoxicity call was “active”.

For `O=C1[O][SbH]23[O]C(=O)[C@H]([O]2)[C@H]2[O][SbH]4([O]C(=O)[C@H]([O]4)[C@H]1[O]3)[O]C2=O`, the cytotoxicity call is “active”. Then `COc1cc(C=O)cc(OC)c1OC`, with “inactive”; and `CO[C@H]1[C@@H](O)[C@@H](C)O[C@H](O[C@H]2CC[C@@]3(C)[C@H]4CC[C@@]5(C)[C@@H](C6=CC(=O)OC6)CC[C@]5(O)[C@@H]4CC[C@]3(O)C2)[C@@H]1O`, with “inactive”. In the case of `COC(=O)NC(=S)Nc1ccccc1NC(=S)NC(=O)OC` it was “active”; in that of `CC[C@@H](C(=O)[C@@H](C)[C@@H](O)[C@H](C)[C@@H]1O[C@@H]([C@@H](CC)C(=O)O)CC[C@@H]1C)[C@H]1O[C@]2(C=C[C@@H](O)[C@]3(CC[C@@](C)([C@H]4CC[C@](O)(CC)[C@H](C)O4)O3)O2)[C@H](C)C[C@@H]1C`, “active”. Then `CN(C)C(=O)Oc1ccc[n+](C)c1.[Br-]`, with “inactive”; and `CCCCSP(=O)(SCCCC)SCCCC`, with “inactive”.

Take `COC(=O)C[C@@H]1CC[C@H]2NC[C@@H](O)COC[C@@H]2O1`: the cytotoxicity call is “inactive”. Consider `CNC(=O)Oc1ccc2c(c1)C1(C)CCN(C)C1N2C.O=C(O)c1ccccc1O` (stereo not drawn), for which the cytotoxicity call was “inactive”. In the case of `C[C@@]1(C(=O)O)[C@H]2CC[C@@H](O2)[C@@]1(C)C(=O)O` it was “active”. Then `Cc1nn[nH]n1`, with “inactive”. Then `CC1=NCCc2c1[nH]c1cc(O)ccc21.Cl.O.O`, with “inactive”; and `CC12CCC3C(CCC4CC(O)CCC43C)C1CCC2=O` (stereo not drawn), with “inactive”; and `O=C1C[C@H](c2ccccc2)[C@@H]2CNCCN12`, with “inactive”. As for `O=C(O)CNCP(=O)(O)O`, the cytotoxicity call is “inactive”. Then `Cc1noc(C)c1CN1CCNCC1`, with “inactive”; and `COc1ccc2c(c1)C[C@H](N)C2`, with “inactive”; and `Cc1cc(O)c2c(=O)c3c(O)cc(O)c4c5c(O)cc(O)c6c(=O)c7c(O)cc(C)c8c1c2c(c34)c(c78)c65`, with “active”. In the case of `COc1ccc(OC)c(C(O)C(C)N)c1.Cl` (stereo not drawn) it was “inactive”. In the case of `[N-]=[N+]=NCc1ccccc1C[C@]1(C(=O)N2CCOCC2)N=C(c2ccc(OCCCO)cc2)O[C@H]1c1ccccc1N=[N+]=[N-]` it was “inactive”; in that of `CN(C)C(=O)C(CCN1CCC(O)(c2ccc(Cl)cc2)CC1)(c1ccccc1)c1ccccc1.Cl`, “inactive”.

With `CN1CCC2(C)c3cc(O)ccc3N(C)C12.O=C(O)C=CC(=O)O` (stereo not drawn), the cytotoxicity call was “inactive”.

In the case of `O=C(CCCN1CCC2(CC1)C(=O)N(Cc1cccc(F)c1)CN2c1ccccc1)c1ccc(F)cc1`, the cytotoxicity call is “inactive”. Then `C[C@@H]1O[C@@H](O[C@@H]2C[C@@H](O)[C@]3(CO)[C@H]4[C@H](O)C[C@]5(C)[C@@H](C6=CC(=O)OC6)CC[C@]5(O)[C@@H]4CC[C@]3(O)C2)[C@H](O)[C@H](O)[C@H]1O`, with “active”; and `CC(C)=CCC[C@]1(C)C=Cc2c(O)c3c(c(CC=C(C)C)c2O1)O[C@]12[C@H](C[C@@H]4C[C@H]1C(C)(C)O[C@]2(C/C=C(/C)C(=O)O)[C@@H]4O)C3=O`, with “inactive”; and `CC12C(=O)OC(=O)C1(C)C1CCC2O1` (stereo not drawn), with “inactive”. Regarding `O=C1C[C@@H](CO)CN1`, the cytotoxicity call was “inactive”. Then `COc1ccc(C(CN(C)C)C2(O)CCCCC2)cc1.Cl` (stereo not drawn), with “inactive”; and `c1ccc2cc3c(cc2c1)-c1cccc2cccc-3c12`, with “inactive”; and `N[C@]1(C(=O)O)CC[C@@H](C(=O)O)C1`, with “inactive”. `O=C(O)[C@H]1[C@H](C(=O)O)[C@H]2CC[C@@H]1O2`: the cytotoxicity call is “inactive”. As to `CI.O=C(COc1ccc(Cl)cc1Cl)OC[C@H]1CCCN2CCCC[C@@H]12`, the cytotoxicity call is “inactive”. In the case of `CC(C)(O)/C=C/C(=O)[C@](C)(O)[C@H]1[C@H](O)C[C@@]2(C)[C@H]3CC=C4[C@@H](CC(=O)C(=O)C4(C)C)[C@]3(C)C(=O)C[C@]12C` it was “active”. `Oc1ccccc1-c1ccccc1O`: the cytotoxicity call is “inactive”. In the case of `CCC(=O)CCCCC[C@@H]1NC(=O)[C@H]2CCCCN2C(=O)[C@H]([C@H](C)CC)NC(=O)[C@H](Cc2cn(OC)c3ccccc23)NC1=O` it was “active”; in that of `C=C(C)C1C2OC(=O)C1C1(O)CC3OC34C(=O)OC2C14C` (stereo not drawn), “inactive”. Regarding `CC[C@@]1(O)C[C@H](O[C@H]2C[C@H](N(C)C)[C@H](O)[C@H](C)O2)c2c(cc3c(c2O)C(=O)c2c(O)ccc(O)c2C3=O)[C@H]1C(=O)OC`, the cytotoxicity call is “inactive”.

As to `O=C(Cc1ccccc1)c1ccccc1`, the cytotoxicity call was “inactive”. For the compound `CC(C)C[C@@H]1C(=O)N2CCC[C@@H]2[C@]2(O)O[C@@](NC(=O)[C@@H]3C=C4c5cccc6[nH]cc(c56)C[C@@H]4N(C)C3)(C(C)C)C(=O)N12`, the cytotoxicity call is “inactive”. Regarding `Cc1ccc(OC(=O)N(C)C[C@H]2OCc3ccccc3-c3c(n(C)c4ccccc34)C(=O)N([C@@H](C)CO)C[C@@H]2C)cc1`, the cytotoxicity call was “inactive”. In the case of `COc1ccc(O)c(C(C)(C)C)c1` it was “inactive”; in that of `CC(=CCn1c[n+](C)c2c(N)ncnc21)CCC1(C)C(C)CCC2(C)C(C)=CCCC21.[Cl-]` (stereo not drawn), “inactive”. Then `CN1CC[C@]2(CCCO2)C1`, with “inactive”.

For the compound `Cc1cccc(N2CCNCC2)n1`, the cytotoxicity call is “inactive”. With `COc1ccc(CCN)cc1O`, the cytotoxicity call was “inactive”.

Turning to `C[C@@H]1CN([C@@H](C)CO)C(=O)CCCn2cc(nn2)CO[C@@H]1CN(C)C(=O)Oc1ccc2ccccc2c1`, the cytotoxicity call is “inactive”. In the case of `CC(C)(C)NCC(O)c1ccccc1Cl.Cl` (stereo not drawn) it was “inactive”; in that of `CN1CCc2cc3c(cc2[C@@H]1O)OCO3`, “inactive”; in that of `CCN1C[C@H]2CN(Cc3nccn3C)C[C@H]2C1=O`, “inactive”.

Consider `CCN1C[C@@]2(C)CC[C@H](OC)C34[C@@H]2[C@H](O)[C@]2(OCO[C@@]25C[C@H](OC)[C@H]2C[C@]3(O)[C@@H]5[C@H]2O)[C@@H]14`, for which the cytotoxicity call was “inactive”.

As to `[O-][n+]1ccccc1[S][Zn][S]c1cccc[n+]1[O-]`, the cytotoxicity call is “active”. Then `NC[C@H]1CCCc2ccc(Cl)cc21`, with “inactive”. Then `OCCN[C@@H]1c2ccccc2[C@H]2CNC[C@H]21`, with “inactive”; and `C=CCN1C[C@H]2CN(C(C)C)C[C@H]2C1=O`, with “inactive”; and `CN1C(=O)[C@@]23C[C@]4([C@@]56C[C@]78SS[C@](CO)(C(=O)N7[C@@H]5Nc5ccccc56)N(C)C8=O)c5ccccc5N[C@H]4N2C(=O)[C@@]1(CO)SS3`, with “active”. Then `Cc1ncc(CNC(=O)N(CCCl)[NH2+][O-])c(N)n1`, with “inactive”; and `CN1C[C@H](C(=O)N[C@]2(C)O[C@@]3(O)[C@@H]4CCCN4C(=O)[C@H](Cc4ccccc4)N3C2=O)C=C2c3cccc4[nH]cc(c34)C[C@H]21`, with “inactive”. With `CCOC(=O)c1c(CN2CCN(Cc3ccccc3)CC2)n(Cc2ccccc2)c2cc(Br)c(O)cc12`, the cytotoxicity call is “active”. In the case of `CC[C@@H](C)[C@H]1NC(=O)C(C(C)=O)=C1O` it was “inactive”; in that of `C[C@@H]1CN([C@H](C)CO)C(=O)c2c(c3ccccc3n2C)-c2ccccc2CO[C@@H]1CN(C)C(=O)Oc1ccccc1`, “inactive”; in that of `Cc1cccc(CN2C[C@H]3OCCN(C)[C@H]3C2)n1`, “inactive”. In the case of `COC(=O)[C@@]1(Cc2ccccc2N=[N+]=[N-])N=C(c2ccc(OCCCO)cc2)O[C@H]1c1ccccc1CN=[N+]=[N-]` it was “inactive”. In the case of `OCC(Br)(Br)Br` it was “inactive”; in that of `COC(=O)C[C@H]1CC[C@@H]2NC[C@H](O)COC[C@H]2O1`, “inactive”; in that of `CC(=O)OC1CC(OC(C)=O)C2(C)C(CC(OC(C)=O)C3(C)C2CCC2(C)C(c4ccoc4)C(=O)C4OC423)C1(C)C` (stereo not drawn), “inactive”.

For the compound `CCN1C[C@]2(OC(=O)c3ccccc3NC(C)=O)CC[C@H](OC)[C@@]34[C@@H]2C[C@@H]([C@@H]13)[C@@]1(O)C[C@H](OC)[C@H]2C[C@@H]4[C@]1(O)[C@H]2OC`, the cytotoxicity call is “inactive”. In the case of `O=C1CC2OCC=C3CN4CCC56c7ccccc7N1C5C2C3CC46.O=S(=O)(O)O` (stereo not drawn) it was “inactive”; in that of `O=S(=O)(O)O.Oc1cccc2cccnc12`, “inactive”. As to `CCC(=O)CCCCC[C@@H]1NC(=O)[C@H]2CCCCN2C(=O)[C@H]([C@@H](C)CC)NC(=O)[C@H](Cc2cn(OC)c3ccccc23)NC1=O`, the cytotoxicity call is “active”. In the case of `Cc1cc(N(C)C)ccc1C[C@@H](C)N` it was “inactive”. With `CCN(Cc1ccc(Cl)nc1)C(=C[N+](=O)[O-])NC`, the cytotoxicity call was “inactive”. For the compound `CC(=O)O[C@H]1C(=O)[C@]2(C)[C@@H](O)C[C@H]3OC[C@@]3(OC(C)=O)[C@@H]2[C@H](OC(=O)c2ccccc2)[C@]2(O)C[C@H](O)C(C)=C1C2(C)C`, the cytotoxicity call is “inactive”. In the case of `CCC1CN2CCc3cc(OC)c(OC)cc3C2CC1CC1NCCc2cc(OC)c(OC)cc21.Cl.Cl` (stereo not drawn), the cytotoxicity call was “inactive”.
